Drawing on PubChem BioAssay (NCATS), this text covers Potency and viability (% of control) for 40 compounds.

Where “and” joins values, the source holds several entries; their conditions need not be identical. Equal values may be shown once. Results filed as inconclusive are left out. Entries that show only a call come without a potency. A number with no mark means an inactive call. Calls of active or inactive are those of the source. Calls follow the shape of the dose curve; as a rule, active = well fitted cell-killing curve with a large enough effect; inconclusive = small, poorly fitted or top-dose-only effect, or effect the other way; inactive = no such curve, though single readings can be large or run the other way.
Potency is read from the fitted curve at half-maximal effect.

The test is described as follows: Viability qHTS for spleen associated tyrosine kinase inhibitor (SYKi) naive MV4-11 cells (AID 1963823). Also: nearly all actives have a fitted effect of over 40% in size. To be noted: MV4-11 AML viability, CellTiter-Glo luminescence, 72 h; series mostly up to 45 µM. The text has this: Department of Medicine, Hematology/Oncology
University Hospital Frankfurt, Germany.
Trials have shown promising clinical activity of the selective SYK inhibitor entospletinib in patients with high expressing HOXA9/MEIS1 acute leukemias. As the development of resistance mechanisms is a common problem in the use of targeted drugs, we performed a chemical library screen to identify drug sensitivities in SYK inhibitor resistant AML cells. […] Glucocorticoids are potent immunosuppressants which work in part by inhibiting the transcription of cytokine genes.
Described herein is a viability screen to look for activity in the SYK inhibitor naive cell line against four NCATS compound libraries (MIPE 5.0, NPC, NPACT, and Kinase) totaling 11372 compounds. Active hits were reacquired for confirmation and further secondary assay testing.
SEQUENCE No. (e.g., 1, 2, 3, etc.); […] (e.g., Cells, Incubation, Reagent, etc.); VALUE; DESCRIPTION.
1; Media; 2uL; white, solid-bottom Corning assay plate.
2; Compounds; 23nL; Echo acoustic dispenser.
3; Cell; 5uL; 500 cells per well.
4: Incubation; 72hr; 37 C, 5% CO2, 95% humidity.
5; Reagent; 3uL; CellTiter-Glo reagent (Promega).
6; Incubation; 10min; room temperature.
7; Detection; Luminescence; ViewLux plate reader (PerkinElmer).
NOTES (numbers refer to Sequence numbers above
1. Quantitative high-throughput screening (qHTS) of small molecule compounds was conducted on naive SYKi MV4-11 cell line.
2. Twenty-three nanoliter of small molecule compounds were added to each assay plates using the Echo acoustic dispenser (Beckman Coulter).
3. Cells were seeded into the assay plates at a final density of 500 cells in 5uL of media per well using the Multi-drop Combi dispenser.
4. Plates were covered with stainless steel gasketed lids and incubated for 72 hours at standard cell culture conditions.
5. Viability was assessed by adding 3uL of CellTiter-Glo detection reagent (Promega).
6. Plates were covered with gasket lids and incubated for 10 minutes at room temperature.
7. Luminescence was measured on a ViewLux plate reader (PerkinElmer).
(In general: Quantitative high-throughput screening tests each substance at several concentrations.)
Turning to `O=C(O)C(=O)Nc1cccc(-c2nn[nH]n2)c1`, the Potency entry is “inactive”.

With `CCNc1nc2c(ncn2[C@H]2C[C@H](O)[C@@H](CO)O2)c(=O)[nH]1`, the Potency result is “inactive”.

With `CC(=O)OCC(=O)O[C@@H]1[C@H]2[C@@H](OC(=O)c3ccccc3)[C@@H](C)C[C@]2(O)[C@H](OC(C)=O)C2(C)[C@H]3CC(C)(C)C(=O)[C@@H]3CC1(OC(C)=O)[C@@H]2OC(C)=O` (stereo not given in full), the Potency result was “inactive”.

For the compound `O=C(c1cn(Cc2cncn2Cc2ccc(Br)cc2)cc1-c1cccc2ccccc12)N1CCOCC1`, the Potency is 0.82 µM (active).

As for `C=C[C@H]1[C@H](O[C@@H]2O[C@H](CO)[C@@H](O)[C@H](O)[C@H]2O)OC=C(C(=O)OC)[C@H]1CCO`, the Potency result was “inactive”.

Consider `C[C@@H]1C(=O)O[C@H]2CC34[C@H]5C[C@@H](C(C)(C)C)C36[C@H](OC(=O)[C@@H]6O)O[C@@]4(C(=O)O5)[C@]21O` (stereo not given in full), for which the Potency entry is “inactive”.

For the compound `COC(=O)C1=CO[C@@H](O[C@@H]2O[C@H](COC(=O)/C=C/c3cc(OC)c(O)c(OC)c3)[C@@H](O)[C@H](O)[C@H]2O)[C@@H]2C(CO)=CC[C@H]12`, the Potency result was “inactive”.

Consider `NNc1nnc(NN)c2ccccc12`, for which the Potency result is “inactive”.

As for `CC(=O)OC[C@]12[C@H](OC(C)=O)[C@H](OC(=O)c3ccccc3)[C@@H]3[C@@H](OC(C)=O)[C@]1(OC3(C)C)[C@H](C)C[C@H](OC(C)=O)[C@@H]2OC(=O)c1ccccc1`, the Potency entry is “inactive”.

In the case of `c1ccc2c(CCNc3ccc(Nc4ccncc4)cc3)c[nH]c2c1`, the Potency is 1.16 µM (active) and 525 nM (active).

In the case of `Cc1cccc(-c2[nH]c(CNc3ccccc3F)nc2-c2ccc3ncnn3c2)n1`, the Potency is 13 µM (active).

For the compound `C/C=C/C1=CC2=C(CO1)C(=O)C(C)(OC(=O)c1c(C)cc(O)cc1OC)C(O)C2` (stereo not given), the Potency is 5.7 µM (active).

As for `CCC(C)/C=C(C)/C=C/C1=CC2=C(Cl)C(=O)C(C)(OC(C)=O)C(=O)C2=CN1C(CCCN=C(N)N)C(=O)O` (stereo not given), the Potency entry was “inactive”.

As for `NC[C@@H]1O[C@@H](O[C@@H]2[C@@H](O[C@@H]3O[C@H](CO)[C@@H](O)[C@H]3O)[C@H](O)[C@@H](N)C[C@H]2N)[C@@H](N)[C@H](O)[C@H]1O`, the viability (% of control) was 88.1% [at 9.25 µM].

`C[C@@H]1C[C@H]2[C@@H]3CCC4=CC(=O)C=C[C@]4(C)[C@@]3(F)[C@@H](O)C[C@]2(C)[C@@]1(O)C(=O)COP(=O)(O)O`: the Potency entry was “inactive”.

For the compound `COc1cccc2c1C(=O)c1c(O)c3c(c(O)c1C2=O)C[C@@](O)(C(=O)CO)C[C@@H]3O[C@H]1C[C@H](N)[C@H](O)[C@H](C)O1`, the Potency was 0.133 µM (active).

As for `CCCCCCNC(=O)n1cc(F)c(=O)[nH]c1=O`, the Potency was 1.05 µM (active).

Turning to `CC(C)(C)OC(=O)N1CCC(OCc2nc(-c3ccncc3)no2)CC1`, the Potency entry is “inactive”.

As to `CCOc1ccc(-n2c([C@@H](C)N(Cc3cccnc3)C(=O)Cc3ccc(OC(F)(F)F)cc3)nc3ncccc3c2=O)cc1`, the Potency was 18.4 µM (active).

For the compound `Cc1ccc(-c2ncn(-c3ccc(Nc4nccc(-c5cccc(N6CCOCC6)c5)n4)cc3)n2)cn1`, the Potency is 2.35 µM (active).

As for `CC(=O)N[C@@H](CC(C)C)C(=O)O`, the Potency result is “inactive”.

Regarding `COc1ccc2c3c1O[C@H]1C[C@@H](O)C=C[C@@]31CCN(C)C2`, the Potency result was “inactive”.

For the compound `O=C(O)Cc1csc(-c2ccc(Cl)cc2)n1`, the Potency entry is “inactive”.

Take `COc1ccc(CNC(=O)Nc2ncc([N+](=O)[O-])s2)cc1`: the Potency was 9.34 µM (active).

As for `O=C(O)C1=CC(O)C(O)[C@H](O)C1` (stereo not given in full), the Potency entry was “inactive”.

With `CN(CC1COCCO1)S(=O)(=O)Nc1ccc2ccc3ncc(-c4cnn(C)c4)cc3c(=O)c2c1` (stereo not given), the Potency was 0.164 µM (active).

Turning to `O=C(Nc1ccn[nH]1)c1c(F)cccc1F`, the Potency entry was “inactive”.

For `O=C(NOCCO)c1ccc2cncn2c1Nc1ccc(I)cc1F`, the Potency was 2.06 µM (active).

As for `C=C1C[C@@]2(O)O[C@@]3(C[C@H]2C(C)C)[C@@H](C)CC[C@@H]13`, the Potency result is “inactive”.

In the case of `C=C1C[C@]23C[C@H]1CC[C@H]2[C@@]12CC[C@H](O)[C@@](C)(C(=O)O1)[C@H]2[C@@H]3C(=O)O`, the Potency result was “inactive”.

Regarding `CC1=CC2=C(C)C(=O)C(C)(O)C(O)C2CO1` (stereo not given), the Potency result is “inactive”.

Take `O=C(O)c1ccccc1C(=O)Nc1ccc(S(=O)(=O)Nc2nccs2)cc1`: the Potency result was “inactive”.

For `CCCCCCCC(=O)[O-].CCCCCCCC(=O)[O-].[Zn+2]`, the Potency result was “inactive”.

Take `O=C(O)Cc1ccc(-c2ccccc2)cc1`: the Potency result is “inactive”.

In the case of `c1ccc(Cn2c(-c3ccc(OCC(C4CCNCC4)n4c(-c5ccccc5)nc5ccccc54)cc3)nc3ccccc32)cc1` (stereo not given), the Potency was 5.25 µM (active).

Turning to `O=C(O)c1ccccc1OP(=O)(O)O`, the Potency result is “inactive”.

As for `Cn1c(=O)cc(N2CCCC(N)C2)n(Cc2ccccc2C#N)c1=O` (stereo not given), the Potency result was “inactive”.

As to `C=CC1(C)C=C2CCC3C(C)(C)C(O[C@@H]4O[C@@H](CO)[C@H](O)[C@H]4O)CCC3(C)C2CC1O[C@@H]1O[C@H](C)[C@H](O)[C@H](O)[C@H]1O` (stereo not given in full), the Potency entry is “inactive”.

Consider `C=C(CC/C=C(\C)C(=O)O)C1(O)CC=C(C)CC1` (stereo not given), for which the Potency entry is “inactive”.

As for `CC(C)(C)Nc1nc(Nc2ccc(C(N)=O)cc2)cc(N)c1C#N`, the Potency is 1.64 µM (active).
